# Measured values from PubChem BioAssay.
# Calls of active or inactive are those of the source.
# Tests used:
# [1] = tested on: PRMT1 (protein arginine N-methyltransferase 1); experiment: small molecules binding arginine methyltransferase PRMT1 – biochemical, small-molecule microarray, 635 nm fluorescence, primary screen (AID 1088); details: higher = more signal;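 also: binding of Prmt1 protein to compounds spotted on small-molecule microarray slides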
# [2] = growth effects on S. cerevisiae YJM789 – YJM789 clinical isolate, OD600, 24 h, basal, primary screen (AID 1089); details: higher = more signal, called active from +8 up or from −8 down;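 also: growth of clinical yeast isolate S. cerevisiae YJM 789 seeded 1000 cells per well; test concentration not given here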
# [3] = S. pombe growth modifiers, basal conditions – strain 972, OD600, 24 h, no modulator, primary screen (AID 1090);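 also: basal condition with compound alone and no growth modifier present; test concentration not given here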; details: S. pombe 972 growth, higher = more signal, called active from +8 up or from −8 down
# [4] = budding yeast growth modifiers under rapamycin – strain BY4716, OD600, 96 h, primary screen (AID 1091); also: test concentration not given here; details: S. cerevisiae BY4716 + rapamycin, higher = more signal, called active from +8 up or from −8 down
# [5] = molecular target: Torsin-1A-interacting protein 2 (Homo sapiens) (UniProt Q8NFQ8); experiment: small molecules binding lysate-expressed LULL1 – cell lysate, human LULL1 lysate, 635/667 nm fluorescence, primary screen (AID 1092); details: small-molecule microarray, hLULL1 lysate binding, 635 nm fluorescence; higher = more signal;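 also: probe is lysate of COS7 cells overexpressing human LULL1; score merges per-feature 667 nm fluorescence with signal-to-noise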
# Torsin-1A-interacting protein 2 (Homo sapiens), sequence (Q8NFQ8 whole entry, looked up): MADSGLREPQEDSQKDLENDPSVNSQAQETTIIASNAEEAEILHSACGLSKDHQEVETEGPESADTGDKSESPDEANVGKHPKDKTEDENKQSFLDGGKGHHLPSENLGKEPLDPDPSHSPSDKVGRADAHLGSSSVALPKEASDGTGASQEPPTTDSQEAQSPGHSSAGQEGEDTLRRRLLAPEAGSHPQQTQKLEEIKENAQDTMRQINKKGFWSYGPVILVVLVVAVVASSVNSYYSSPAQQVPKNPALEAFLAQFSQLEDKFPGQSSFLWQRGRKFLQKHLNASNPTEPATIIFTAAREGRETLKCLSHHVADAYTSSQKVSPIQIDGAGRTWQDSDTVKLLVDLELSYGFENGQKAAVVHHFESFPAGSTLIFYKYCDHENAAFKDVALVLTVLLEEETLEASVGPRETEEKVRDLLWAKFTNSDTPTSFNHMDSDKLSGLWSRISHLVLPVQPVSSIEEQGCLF
# [6] = optical density change of DRC41 E. coli – strain DRC41, OD650, 24 h, E. coli filamentation project, primary screen (AID 1093);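 also: MC1000 strain lacking acrAB efflux and sulA so SOS filamentation is blocked; test concentration not given here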; details: E. coli DRC41 growth, higher = more signal, called active from +8 up or from −8 down
# [7] = probe aLefty2 binding to arrayed compounds – biochemical, biotinylated probe, 635/667 nm fluorescence, primary screen (AID 1094); details: small-molecule microarray, higher = more signal;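 also: score merges spot fluorescence near 667 nm with spot signal-to-noise ratio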
# [8] = tested on: Noggin (protein binding on small-molecule microarray); experiment: small molecules binding Noggin protein – biochemical, 635/667 nm fluorescence, primary screen (AID 1095); details: 635 nm fluorescence, higher = more signal;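 also: score merges 667 nm feature fluorescence with signal to noise over triplicate slides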
# [9] = molecular target: Neurogenic locus notch homolog protein 3 (Homo sapiens) (UniProt Q9UM47); experiment: small molecules binding NOTCH3 protein – biochemical, 635/667 nm fluorescence, primary screen (AID 1096); details: small-molecule microarray, 635 nm fluorescence, higher = more signal
# Neurogenic locus notch homolog protein 3 (Homo sapiens), sequence (Q9UM47 whole entry, looked up): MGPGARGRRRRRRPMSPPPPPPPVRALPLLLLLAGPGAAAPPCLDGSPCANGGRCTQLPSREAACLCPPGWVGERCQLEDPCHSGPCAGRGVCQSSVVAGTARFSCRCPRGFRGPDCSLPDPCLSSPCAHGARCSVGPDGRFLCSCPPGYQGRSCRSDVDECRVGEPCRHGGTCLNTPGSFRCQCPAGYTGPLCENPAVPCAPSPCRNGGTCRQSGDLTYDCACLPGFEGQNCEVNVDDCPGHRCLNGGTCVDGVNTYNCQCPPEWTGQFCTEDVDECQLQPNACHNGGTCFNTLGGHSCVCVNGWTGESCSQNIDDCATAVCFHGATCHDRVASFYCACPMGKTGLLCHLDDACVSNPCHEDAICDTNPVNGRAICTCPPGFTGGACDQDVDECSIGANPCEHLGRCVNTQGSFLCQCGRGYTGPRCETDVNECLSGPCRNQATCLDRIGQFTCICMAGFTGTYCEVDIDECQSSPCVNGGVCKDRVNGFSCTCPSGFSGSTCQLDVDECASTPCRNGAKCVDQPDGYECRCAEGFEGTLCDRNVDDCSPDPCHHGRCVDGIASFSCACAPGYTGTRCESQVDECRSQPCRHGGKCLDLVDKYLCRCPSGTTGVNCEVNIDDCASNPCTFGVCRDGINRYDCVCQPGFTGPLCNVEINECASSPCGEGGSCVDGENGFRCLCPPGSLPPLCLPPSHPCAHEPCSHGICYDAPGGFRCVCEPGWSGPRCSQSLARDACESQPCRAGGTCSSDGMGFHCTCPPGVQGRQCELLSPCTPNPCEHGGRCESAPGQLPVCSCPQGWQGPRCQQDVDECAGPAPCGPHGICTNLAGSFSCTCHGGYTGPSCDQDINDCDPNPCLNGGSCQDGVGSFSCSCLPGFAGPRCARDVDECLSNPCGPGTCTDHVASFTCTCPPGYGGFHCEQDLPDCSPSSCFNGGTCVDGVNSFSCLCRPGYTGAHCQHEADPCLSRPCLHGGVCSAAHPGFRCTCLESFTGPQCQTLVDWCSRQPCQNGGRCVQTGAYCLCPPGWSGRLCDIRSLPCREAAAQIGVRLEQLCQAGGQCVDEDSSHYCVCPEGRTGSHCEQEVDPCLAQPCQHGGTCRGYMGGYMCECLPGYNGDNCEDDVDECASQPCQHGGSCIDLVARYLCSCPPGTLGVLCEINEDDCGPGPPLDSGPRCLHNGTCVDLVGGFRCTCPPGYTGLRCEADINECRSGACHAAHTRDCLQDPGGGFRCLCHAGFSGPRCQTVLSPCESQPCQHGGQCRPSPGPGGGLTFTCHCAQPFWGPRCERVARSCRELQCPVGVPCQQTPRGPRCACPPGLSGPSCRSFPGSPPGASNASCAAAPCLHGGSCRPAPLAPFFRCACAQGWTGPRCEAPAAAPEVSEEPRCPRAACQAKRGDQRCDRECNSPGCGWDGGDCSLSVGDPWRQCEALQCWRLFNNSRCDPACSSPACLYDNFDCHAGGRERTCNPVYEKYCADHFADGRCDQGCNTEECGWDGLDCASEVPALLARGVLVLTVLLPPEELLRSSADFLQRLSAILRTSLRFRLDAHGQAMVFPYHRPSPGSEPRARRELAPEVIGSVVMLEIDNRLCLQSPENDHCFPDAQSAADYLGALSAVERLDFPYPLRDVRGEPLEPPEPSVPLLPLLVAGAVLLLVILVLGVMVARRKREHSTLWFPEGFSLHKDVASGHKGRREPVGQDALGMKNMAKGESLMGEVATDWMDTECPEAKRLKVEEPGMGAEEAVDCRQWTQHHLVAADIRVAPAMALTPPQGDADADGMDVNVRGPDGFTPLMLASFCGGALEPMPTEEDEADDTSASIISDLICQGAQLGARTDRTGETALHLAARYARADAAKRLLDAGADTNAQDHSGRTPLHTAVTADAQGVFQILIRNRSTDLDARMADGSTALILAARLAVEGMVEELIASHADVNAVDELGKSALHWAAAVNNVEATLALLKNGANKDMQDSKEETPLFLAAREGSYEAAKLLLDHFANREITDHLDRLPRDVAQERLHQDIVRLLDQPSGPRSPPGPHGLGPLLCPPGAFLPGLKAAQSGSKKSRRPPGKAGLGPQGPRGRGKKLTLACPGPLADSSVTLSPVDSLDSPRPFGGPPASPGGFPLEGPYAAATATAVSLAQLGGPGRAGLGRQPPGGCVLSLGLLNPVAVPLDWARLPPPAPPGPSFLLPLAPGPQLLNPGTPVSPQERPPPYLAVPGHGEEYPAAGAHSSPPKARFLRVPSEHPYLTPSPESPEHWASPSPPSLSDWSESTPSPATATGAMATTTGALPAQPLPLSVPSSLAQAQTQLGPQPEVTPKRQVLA
# [10] = probe aEGFR binding to arrayed compounds – biochemical, biotinylated probe, 635/667 nm fluorescence, primary screen (AID 1097); details: small-molecule microarray, higher = more signal;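 also: probe is a biotinylated anti-EGFR antibody binding compounds printed on slides; score combines fluorescence near 667 nm and signal to noise of each spot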
# [11] = tested on: Plasmodium falciparum Sir2 (PF13_0152, Sir2A); experiment: Plasmodium falciparum Sir2A binding compounds – biochemical, small-molecule microarray, 635 nm fluorescence, primary screen (AID 1098); details: fluorescence 635 nm, higher = more signal;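 also: score merges spot fluorescence intensity with its signal-to-noise ratio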
# [12] = probe aDKK1 binding to arrayed compounds – biochemical, biotinylated probe, 635/667 nm fluorescence, primary screen (AID 1099); details: small-molecule microarray, higher = more signal;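 also: score merges 667nm spot fluorescence with signal to noise across triplicate slides; reference of the scale not given here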
# [13] = probe aCHRDL2 binding to arrayed compounds – biochemical, biotinylated probe, 635/667 nm fluorescence, primary screen (AID 1100); details: small-molecule microarray, higher = more signal
# [14] = change in splice reporter luminescence, either direction, cell-based, HEK293, spliceosome inhibition project, primary screen (AID 1101); details: HEK293 splicing luciferase reporter, 24 h, higher = more signal, called active from +8 up or from −8 down;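 also: HEK293 cells carrying a splicing-competent luciferase reporter gene; test concentration not given here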
# [15] = molecular target: Fibroblast growth factor 10 (Homo sapiens) (UniProt O15520); experiment: compounds binding fibroblast growth factor 10 – biochemical, small-molecule microarray, 635 nm fluorescence, primary screen (AID 1102); details: FGF10 binding, fluorescence 635 nm, higher = more signal
# Fibroblast growth factor 10 (Homo sapiens), sequence (O15520 whole entry, looked up): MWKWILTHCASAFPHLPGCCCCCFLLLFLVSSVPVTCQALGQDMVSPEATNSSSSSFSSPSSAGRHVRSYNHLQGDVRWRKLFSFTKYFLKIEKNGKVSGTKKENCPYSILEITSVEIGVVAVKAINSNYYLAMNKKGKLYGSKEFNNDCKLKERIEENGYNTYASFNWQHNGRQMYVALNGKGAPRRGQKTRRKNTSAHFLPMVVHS
# [16] = tested on: glycogen synthase kinase-3 (GSK3A per assay name; protocol says GSK3B); experiment: compounds binding glycogen synthase kinase-3 – biochemical, small-molecule microarray, 635 nm fluorescence, GSK3A, primary screen (AID 1103); details: fluorescence 635 nm, higher = more signal; also: the record names both GSK3A and GSK3B
# [17] = molecular target: Epidermal growth factor receptor (Homo sapiens) (UniProt P00533); experiment: compounds binding epidermal growth factor receptor – biochemical, small-molecule microarray, 635 nm fluorescence, primary screen (AID 1104); details: EGFR binding, higher = more signal;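 also: score merges 667 nm emission intensity with spot signal to noise over triplicate slides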
# Epidermal growth factor receptor (Homo sapiens), sequence (P00533 whole entry, looked up): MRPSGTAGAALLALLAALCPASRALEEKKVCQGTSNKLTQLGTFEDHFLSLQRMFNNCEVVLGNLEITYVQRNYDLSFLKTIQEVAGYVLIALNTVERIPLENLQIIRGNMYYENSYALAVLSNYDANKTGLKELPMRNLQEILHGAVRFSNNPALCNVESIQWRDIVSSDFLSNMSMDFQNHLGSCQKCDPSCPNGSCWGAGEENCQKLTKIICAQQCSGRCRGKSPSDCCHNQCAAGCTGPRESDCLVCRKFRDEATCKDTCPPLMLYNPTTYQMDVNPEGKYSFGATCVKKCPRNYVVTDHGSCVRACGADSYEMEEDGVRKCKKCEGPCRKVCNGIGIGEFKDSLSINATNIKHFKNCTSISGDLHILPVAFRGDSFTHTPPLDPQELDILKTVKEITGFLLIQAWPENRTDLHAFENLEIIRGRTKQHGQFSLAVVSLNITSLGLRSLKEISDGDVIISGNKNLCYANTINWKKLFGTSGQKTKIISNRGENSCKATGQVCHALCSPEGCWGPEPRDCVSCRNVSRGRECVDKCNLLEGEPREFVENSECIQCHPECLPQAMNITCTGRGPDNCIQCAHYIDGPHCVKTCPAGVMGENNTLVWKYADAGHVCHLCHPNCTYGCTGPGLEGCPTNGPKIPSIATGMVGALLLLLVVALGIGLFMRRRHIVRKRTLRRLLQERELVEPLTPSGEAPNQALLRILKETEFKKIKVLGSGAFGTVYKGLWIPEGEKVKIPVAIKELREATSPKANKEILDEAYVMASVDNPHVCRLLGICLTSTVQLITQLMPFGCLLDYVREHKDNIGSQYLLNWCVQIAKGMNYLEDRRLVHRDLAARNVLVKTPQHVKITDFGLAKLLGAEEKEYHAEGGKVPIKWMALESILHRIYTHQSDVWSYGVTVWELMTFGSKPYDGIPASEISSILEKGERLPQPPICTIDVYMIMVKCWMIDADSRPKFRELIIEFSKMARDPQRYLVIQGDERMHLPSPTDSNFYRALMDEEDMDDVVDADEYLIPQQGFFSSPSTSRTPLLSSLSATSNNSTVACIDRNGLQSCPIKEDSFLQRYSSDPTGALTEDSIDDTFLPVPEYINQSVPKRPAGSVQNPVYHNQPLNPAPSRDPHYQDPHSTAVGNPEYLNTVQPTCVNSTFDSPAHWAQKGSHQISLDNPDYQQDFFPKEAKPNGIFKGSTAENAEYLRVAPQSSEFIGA
# [18] = molecular target: Follistatin-related protein 3 (Homo sapiens) (UniProt O95633); experiment: compounds binding follistatin-related protein 3 – biochemical, small-molecule microarray, 635 nm fluorescence, primary screen (AID 1105); details: FSTL3 binding, higher = more signal;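 also: score merges emission near 667 nm and signal to noise per printed spot across three slides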
# Follistatin-related protein 3 (Homo sapiens), sequence (O95633 whole entry, looked up): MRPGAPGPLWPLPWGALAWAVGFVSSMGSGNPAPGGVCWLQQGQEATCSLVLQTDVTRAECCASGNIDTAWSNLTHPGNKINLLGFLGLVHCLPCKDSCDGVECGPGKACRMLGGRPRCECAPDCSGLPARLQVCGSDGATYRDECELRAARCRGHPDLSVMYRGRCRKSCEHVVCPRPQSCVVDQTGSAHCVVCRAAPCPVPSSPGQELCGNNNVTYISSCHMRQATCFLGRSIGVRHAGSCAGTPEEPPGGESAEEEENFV
# [19] = molecular target: Dickkopf-related protein 1 (Homo sapiens) (UniProt O94907); experiment: small molecules binding DKK1 protein – biochemical, small-molecule microarray, 635 nm fluorescence scan, primary screen (AID 1106); details: higher = more signal;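 also: score merges emission near 667 nm with signal to noise over three replicate slides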
# Dickkopf-related protein 1 (Homo sapiens), sequence (O94907 whole entry, looked up): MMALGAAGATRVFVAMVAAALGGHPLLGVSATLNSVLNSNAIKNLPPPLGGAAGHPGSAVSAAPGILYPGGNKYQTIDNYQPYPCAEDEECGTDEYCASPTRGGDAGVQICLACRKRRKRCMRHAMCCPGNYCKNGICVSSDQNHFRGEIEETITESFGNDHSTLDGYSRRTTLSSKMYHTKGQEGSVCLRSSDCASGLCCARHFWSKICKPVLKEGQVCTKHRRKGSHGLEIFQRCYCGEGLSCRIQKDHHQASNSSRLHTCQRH
# [20] = tested on: Inhibin beta A chain (activin A); experiment: small molecules binding activin A – biochemical, small-molecule microarray, 635 nm fluorescence scan, primary screen (AID 1107); details: INHBA, higher = more signal;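 also: mouse activin A protein probed at 4.33 µg/mL on printed slides; score merges bound-protein fluorescence near 667 nm with spot signal-to-noise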
SMILES,composite z-score [1],z-score [2],z-score [3],z-score [4],composite z-score [5],z-score [6],composite z-score [7],composite z-score [8],composite z-score [9],composite z-score [10],composite z-score [11],composite z-score [12],composite z-score [13],z-score [14],composite z-score [15],composite z-score [16],composite z-score [17],composite z-score [18],composite z-score [19],composite z-score [20]
C=C(C)[C@@H]1CC=C(C(O)C2C=CC3C(=O)N(c4ccccc4)C(=O)C3N2Nc2ccc(C#N)cc2)CC1 (stereo not given in full),1.54,0.188 (inactive),0.369 (inactive),4.16 (inactive),3.33,-1.9 (inactive),0.386,0.35,1.04,0.0717,1.31,0.327,1.15,0.857 (inactive),0.997,1.31,0.628,1.34,-0.0273,0.749
COCCOC(=O)N1C(=O)[C@@]2(c3cc(C#CCC(C(=O)OC)C(=O)OC)ccc31)[C@H](c1ccc(OCCO)cc1)N1[C@H](c3ccccc3)[C@H](c3ccccc3)OC(=O)[C@H]1[C@@H]2C(=O)Nc1nc2ccccc2s1,1.57,2.28 (inactive),2.31 (inactive),4.03 (inactive),0.828,2.5 (inactive),-0.122,0.994,1.1,-0.04,1.02,0.0317,-0.108,0.907 (inactive),0.84,1.06,0.292,1.08,0.279,0.495
C[C@]1(C(=O)NCCN2CCOCC2)c2ccccc2C(=O)N(Cc2cc(F)cc(C(F)(F)F)c2)[C@H]1c1ccc(CO)cc1,1.49,0.006 (inactive),0.487 (inactive),-0.837 (inactive),3.36,1.47 (inactive),-0.0511,0.463,0.572,-0.142,1.81,-0.0342,0.841,-0.0156 (inactive),-0.134,-0.626,-1.01,-0.0362,-0.876,0.59
COCC(=C=CC[C@H](O)c1cccc(OCCO)c1)C[C@H](O)COCc1ccccc1,0.949,-0.244 (inactive),-1.43 (inactive),-0.271 (inactive),2.22,-0.142 (inactive),0.084,0.546,0.237,0.0167,1.66,0.39,-0.121,0.13 (inactive),1.17,0.677,-0.751,0.0438,-0.529,1.03
COC(=O)C1=CC(CCCO)=CC(c2ccc(CN3CCCC3)cc2)N(Cc2cc3c(cc2Br)OCO3)C=C1C(=O)OC (stereo not given),1.57,-0.622 (inactive),-1.23 (inactive),-0.371 (inactive),3.5,-0.327 (inactive),0.639,0.719,1.01,0.481,1.16,1.12,0.986,-0.967 (inactive),1.45,0.636,0.19,1.46,0.836,1.13
COC(=O)[C@@]1(Cc2ccc(OC)cc2)[C@H]2c3cc(C(=O)N4CCCC4)n(Cc4cc(C)n(C)n4)c3C[C@H]2CN1C(=O)c1ccccc1,0.481,-0.102 (inactive),1.31 (inactive),0.202 (inactive),3.85,-0.265 (inactive),0.724,-0.513,1.04,0.701,1.74,1.26,1.17,0.317 (inactive),1.32,0.666,-0.158,0.0098,-0.712,0.104
CCCCCN1CC=CC23O[C@@H]4C=CCOC(=O)[C@@H]4[C@H]2C(=O)N(CCO)[C@@H]3C1=O (stereo not given in full),0.487,0.15 (inactive),-0.178 (inactive),-0.175 (inactive),2.35,-0.229 (inactive),-0.244,-1.25,-0.195,-0.235,-0.0015,-0.314,0.634,0.374 (inactive),-0.318,-0.527,-1.17,-1.3,-1.25,0.393
O=c1cccc(-c2ccco2)o1,1.29,-0.445 (inactive),-0.311 (inactive),0.167 (inactive),0.108,-0.696 (inactive),-0.0963,1.32,0.832,0.0023,1.28,-0.148,-0.617,0.935 (inactive),0.955,0.829,0.693,1.02,1.16,1.24
C=C(C(=O)CC[C@@H](OC(=O)c1ccccc1-c1ccccc1C(=O)O)c1ccccc1OCCO)C(C)C,1.55,-1.28 (inactive),-0.832 (inactive),-1.88 (inactive),1.14,0.293 (inactive),-0.0617,1.36,1.05,-0.112,1.07,-0.232,-0.463,1.58 (inactive),1.53,0.645,0.354,1.38,0.73,1.26
COC(=O)C1=CC(CCCO)=CC(C)N(Cc2cccc(OC(F)(F)F)c2)C=C1C(=O)OC (stereo not given),0.897,-0.743 (inactive),-2.12 (inactive),0.219 (inactive),2.65,-1.53 (inactive),-0.0712,-0.296,0.532,-0.02,0.325,0.116,0.259,-0.488 (inactive),0.278,-0.606,-0.94,0.0535,-0.695,0.383
